In the library only some 19% were active in any assay of this set; here they are far more common.
DT40 TDP1 CPT: growth inhibition of DT40 Tdp1-/-;hTDP1 cells with camptothecin (screen for TDP1 inhibitors) | Potency, µM (highest dose often 46.2 µM), most hits filed as inhibitors | 420,000 tested, 12% active | chicken DT40 Tdp1-/-;hTDP1 cells + 20 nM CPT, ATP luminescence, 48 h; further: nearly all actives have a fitted effect of over 55% in size
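Chicken DT40 Tdp1-/- cells complemented with human TDP1, 400 cells/well, exposed to compounds plus 20 nM camptothecin for at least 48 h at 37 C; viability read as ATP content by CellTiter-Glo luminescence.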
TDP1 cell noCPT: qHTS for Inhibitors of human tyrosyl-DNA phosphodiesterase 1 (TDP1): qHTS in cells in absence of CPT | DT40 Tdp1-/- hTDP1 cells, no CPT, ATP luminescence, 48 h | 420,000 tested, 15% active | Potency, µM (series often up to 46.2 µM), hits mostly inhibitors; further: nearly all actives have a fitted effect of over 55% in size
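Stably hTDP1-transfected Tdp1-null chicken DT40 cells were treated with library compounds minus camptothecin and grown for at least 48 hr at 37 °C, after which cellular ATP was quantified by luminescence.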
HT1080NT lethal: kills 2HG-producing HT-1080-NT fibrosarcoma cells; Potency, µM (series often up to 46.1 µM), most hits filed as cytotoxic; 360,000 tested, 1.6% active; HT-1080-NT fibrosarcoma viability, CellTiter-Glo ATP luminescence, 48 h;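 further: NT is the 2HG producing partner of a matched IDH1 knockdown line; nearly all actives have a fitted effect of over 55% in size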
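Fibrosarcoma NT cells, 750 per well in 5% FBS RPMI, were exposed to compound for 48 hours. Viability: CellTiter-Glo luminescence.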
HT1080 IDH1KD tx: toxicity to HT-1080 IDH1 knockdown cells (counter line); 360,000 tested, 2% active; Potency, µM (top dose mostly 46.1 µM), most hits filed as cytotoxic; AID 686971; HT-1080 IDH1 knockdown viability, ATP luminescence, 48 h
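Assay cells: HT-1080 with IDH1 knockdown, 750 per well, RPMI/5% FBS. Exposure: 48 h at 37 °C following 2 h pre-incubation. Read: CellTiter-Glo luminescence; fitted concentration-response, curve class assigned.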
IL1B secr inh: inhibitors of inflammasome signaling (IL-1 beta secretion) | THP-1 LPS/ATP IL-1B secretion, AlphaLISA, 16 h; stronger effect = lower value | activity change, % at 57.5 µM | 360,000 tested, 4.7% active | AID 743279; in the data active means activity change below about -50%; inconclusive means mostly about -30% to -49%
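THP-1 cells pretreated 1 hr with compounds (up to 57.5 uM final), then stimulated with LPS (250 ng/mL final) plus ATP (1.25 mM final); secreted IL-1B measured by AlphaLISA after 16 hr, decreased signal indicating inhibition.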
Of the large screens only hits and unclear results are named; the others gave an inactive call. Unless noted, the call rests on the fitted dose curve; in most records, active means well fitted curve in the direction sought with a large enough effect; inconclusive means small, poorly fitted or top-dose-only effect, or another doubt; inactive means no such curve, though single readings can be large; an effect the other way counts as inactive or inconclusive.

COc1ncnc2c1ncn2CCCNCC(c1ccccc1)c1ccccc1	DT40 TDP1 CPT 23.1µM, TDP1 cell noCPT 18.4µM
COc1cc(OC)c2cc(C(=O)N/N=C/c3ccccc3O)[nH]c2c1	DT40 TDP1 CPT 4.6µM, TDP1 cell noCPT 4.6µM
CCN(CC)c1ccc(/C=N/NC(=O)Cc2cccs2)c(O)c1	DT40 TDP1 CPT 4.61µM, TDP1 cell noCPT 5.17µM, HT1080NT lethal inconclusive, HT1080 IDH1KD tx inconclusive
CCc1ccc(NC(=O)Cn2c(=O)n(CCCC(=O)NCc3ccc4c(c3)OCO4)c(=O)c3ccccc32)cc1	DT40 TDP1 CPT 21µM, TDP1 cell noCPT inconclusive (no result: HT1080NT lethal, HT1080 IDH1KD tx, IL1B secr inh)
O=C(c1cc([N+](=O)[O-])ccc1Cl)N1c2ccccc2Sc2ccccc21	DT40 TDP1 CPT inconclusive, TDP1 cell noCPT 14.6µM, IL1B secr inh inconclusive
c1ccc(Cn2ncc3c(N4CCN(C(c5ccccc5)c5ccccc5)CC4)ncnc32)cc1	DT40 TDP1 CPT 18.4µM, TDP1 cell noCPT 20.6µM
Cc1cc(C(=O)NNC(=O)Cc2ccc(Cl)c(Cl)c2)c(C)o1	none
CCOC(=O)c1cccc(NC(=O)CC2C(=O)N(c3ccc(C)cc3)C(=O)N2Cc2cccc(OC)c2)c1 (centres undefined)	DT40 TDP1 CPT 18µM, TDP1 cell noCPT inconclusive (no result: HT1080NT lethal, HT1080 IDH1KD tx, IL1B secr inh)
O=c1[nH]c2ccsc2c(=O)n1CCO	none
Cc1cc(C)c(NC(=O)CN2C(=O)NC3(CCCc4ccccc43)C2=O)c(Cl)c1 (centres undefined)	DT40 TDP1 CPT inconclusive, TDP1 cell noCPT 18.4µM
O=C(O)C[C@H]1c2cc(C(F)(F)F)ccc2S(=O)(=O)N1C1CCN(Cc2ccccc2)CC1	none
O=S(=O)(c1ccc(NC(=S)N2CCN(c3ccc(O)cc3)CC2)cc1)N1CCOCC1	DT40 TDP1 CPT inconclusive, TDP1 cell noCPT 11.6µM, HT1080NT lethal inconclusive, HT1080 IDH1KD tx inconclusive
O=C(COc1ccccc1Cl)Nc1nc2c(s1)CCCC2	DT40 TDP1 CPT 8.2µM, TDP1 cell noCPT 10µM (no result: HT1080NT lethal, HT1080 IDH1KD tx, IL1B secr inh)
CC(Nc1ncnc2sccc12)c1ccccc1 (centres undefined)	DT40 TDP1 CPT 2.6µM, TDP1 cell noCPT 0.92µM, HT1080NT lethal 10µM
Cc1ccc(-c2cc([C@H]3[C@H]4C=CC[C@@H](C)[C@@H]4C(=O)N3Cc3ccccc3)ccc2F)cc1	DT40 TDP1 CPT inconclusive, TDP1 cell noCPT 21µM
COc1cc(C(F)(F)F)ccc1C(=O)NCCc1ccco1	HT1080NT lethal inconclusive, HT1080 IDH1KD tx inconclusive, IL1B secr inh inconclusive
COc1ccc(OC)c(/C=N/NC(=O)c2ccc(=O)[nH]n2)c1	none
O=C(Cc1coc2ccc3ccccc3c12)NCc1ccccc1	DT40 TDP1 CPT inconclusive, TDP1 cell noCPT inconclusive, HT1080NT lethal inconclusive, HT1080 IDH1KD tx inconclusive
O=C(CCCOc1ccccc1)NC1CCCc2ccccc21 (centres undefined)	TDP1 cell noCPT inconclusive
CCc1ccc(CN2CCC(CO)(CC3CCCCO3)CC2)o1 (centres undefined)	none
CCOC(=O)c1cc2c(=O)n3ccccc3nc2n(CCCOC)c1=NC(=O)c1cc2ccccc2o1	DT40 TDP1 CPT 23.1µM, TDP1 cell noCPT 18.4µM (no result: HT1080NT lethal, HT1080 IDH1KD tx, IL1B secr inh)
C/C(=N\O)c1ccc2[nH]ccc2c1	none
COc1ccc2c(c1)NC(c1cc(Cl)cc(Cl)c1O)c1cccn1-2 (centres undefined)	TDP1 cell noCPT inconclusive
O=C(NC(=S)Nc1ccccc1N1CCN(C(=O)c2ccccc2)CC1)c1ccccc1F	DT40 TDP1 CPT 16µM, TDP1 cell noCPT 18µM, HT1080 IDH1KD tx inconclusive
CCCNC(=O)C1(C)CCN(C(=O)c2cccc(C#N)c2)C1 (centres undefined)	none
O=C(Nc1c2c(nc3ccccc13)CCCC2)c1ccccc1Cl	none
CC(C)N(C(=O)[C@H]1C[C@H](CC(=O)NCCc2ccccn2)C(=O)N2CCc3c([nH]c4cc(-c5ccco5)ccc34)[C@]12C)C(C)C	DT40 TDP1 CPT inconclusive, TDP1 cell noCPT inconclusive, IL1B secr inh inconclusive
COC(=O)C1=CN(c2ccc(F)cc2)C=C(C(=O)OC)C1c1cccc([N+](=O)[O-])c1	TDP1 cell noCPT 26µM
O=C(c1ccc(C(F)(F)F)cc1)N1CCC(=O)N(C(COCc2ccc(C(F)(F)F)cc2)Cc2ccccc2)CC1 (centres undefined)	DT40 TDP1 CPT inconclusive, TDP1 cell noCPT 18µM, HT1080NT lethal inconclusive, IL1B secr inh -82
O=C(NCC1OCCc2ccccc21)c1cc(COc2c(F)cccc2F)on1 (centres undefined)	TDP1 cell noCPT 16µM
O=C(COc1ccccc1)Nc1nc2c(s1)CCCC2	DT40 TDP1 CPT inconclusive, TDP1 cell noCPT inconclusive
CN(C(=O)c1cc(-c2ccccc2)on1)C1CCCCC1	none
Cc1ccnc(NC(=O)c2ccc(S(=O)(=O)N3CCCCCC3)cc2)c1	TDP1 cell noCPT inconclusive
CCOC(=O)c1ccc(Cn2c(-c3ccccc3)nnc2-c2ccccc2)o1	DT40 TDP1 CPT inconclusive
CN1CCN(c2ccc([N+](=O)[O-])cc2C(=O)c2ccccc2)CC1	DT40 TDP1 CPT inconclusive, TDP1 cell noCPT inconclusive
Cc1ccc2c(Cl)c(C(=O)N/N=C/c3cccn3C)sc2c1	DT40 TDP1 CPT 8.2µM, TDP1 cell noCPT 8.2µM, HT1080NT lethal inconclusive, HT1080 IDH1KD tx inconclusive
COc1ccc(CN2CCN(Cc3ccc(C(F)(F)F)cc3)CC2)cc1	DT40 TDP1 CPT inconclusive, TDP1 cell noCPT 23µM, IL1B secr inh inconclusive
COc1ccc(N2CCN(C(=O)CCc3ccc(S(=O)(=O)NC(C)C)cc3)CC2)cc1	DT40 TDP1 CPT inconclusive, TDP1 cell noCPT inconclusive
CCS(=O)(=O)c1nc(S(=O)(=O)c2ccc(Cl)cc2)c(N2CCC(O)CC2)s1	none
CC1(C(=O)NCCC(F)(F)F)Cc2c(-c3ccccc3)ccnc2O1 (centres undefined)	DT40 TDP1 CPT 6.5µM, TDP1 cell noCPT 5.8µM, HT1080 IDH1KD tx inconclusive
CCOC(=O)c1cccc(NC(=O)C(NS(=O)(=O)c2ccc3c(c2)CCN3C(C)=O)C(C)C)c1 (centres undefined)	none
CCOC(=O)c1ccc(NS(=O)(=O)c2ccc3c(c2)CCN3C(=O)CC)cc1	DT40 TDP1 CPT 13µM, TDP1 cell noCPT inconclusive (no result: HT1080NT lethal, HT1080 IDH1KD tx, IL1B secr inh)

From PubChem
